HCV inhibitor – blocks hepatitis C virus; Huh7.5.1 HCVcc-Cre infection, luciferase reporter, 44 h; Potency, µM (series often up to 41.8 µM), most hits filed as inhibitors; hit rate 3.4% among 340,000; AID 651820; active = well fitted inhibition curve with a large enough effect; inconclusive = small, poorly fitted or top-dose-only effect, or another doubt; inactive = no such curve, though single readings can be large or run the other way
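Seed cells (1,000/well) for 4 h; treat with compound and infect with HCVcc-Cre, moi about 0.5. Incubate 44 h, then detect luciferase activity.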
FMDV antiviral – foot and mouth disease virus antiviral activity. FMDV antiviral cell-based qHTS. Potency, µM (series often up to 57.9 µM), actives largely listed as inhibitors. hit rate 1.2% among 410,000. AID 1159524; calls by dose curve; tested in HEK293T cells; note: read-out not given here; nearly all actives have a fitted effect of over 45% in size
Shiga inhibitor – Shiga toxin inhibition; Vero cells, Shiga toxin protein synthesis inhibition reporter; inhibition, % at 38.7 µM; hit rate 9.2% among 290,000; in the data active = inhibition mostly above about 28%, no sharp cut-off; inactive = mostly below about 43%
LASV entry inh – Lassa virus entry inhibition; Lassa virus pseudotype entry inhibition, cell reporter; Potency, µM (top dose mostly 37.9 µM), actives largely listed as inhibitors; hit rate 1.2% among 300,000; calls by dose curve; tested in HEK293 cells; note: nearly all actives have a fitted effect of over 50% in size
CHX counter – affects cycloheximide protein synthesis inhibition readout, counter-screen; cell reporter, cycloheximide protein synthesis inhibition counterscreen; max response, %; hit rate 12% among 300,000; in the data active = max response mostly above about 13%, no sharp cut-off; inactive = mostly below about 14%; note: read at 38.3 µM for the half of the compounds with a filed dose
Marburg entry inh – Marburg virus entry inhibition. Marburg virus pseudotyped entry inhibition, cell reporter. Potency, µM (doses to about 37.8 µM), most hits filed as inhibitors. hit rate 1.8% among 300,000; calls by dose curve; tested in HEK293 cells
Large screens that a line does not name were inactive. A selection: hits, their analogues and other compounds. The true share with any hit is near 13%.

COc1ccc(NC(C)=O)cc1S(=O)(=O)Nc1ccc(C(=O)N2CCCC2)cc1	none (no result: LASV entry inh, Marburg entry inh)
O=C(COC(=O)CCC(=O)c1cccs1)Nc1ccccc1C(F)(F)F	none (no result: Shiga inhibitor, LASV entry inh, CHX counter, Marburg entry inh)
C[C@]12CCC(=O)C=C1CC[C@@H]1C2CC[C@]2(C)C(=O)CCC12 (stereo partly drawn)	none (no result: LASV entry inh, Marburg entry inh)
COCCNC(=O)/C(C#N)=C/c1ccc2c(c1)OCO2	Shiga inhibitor 41, CHX counter 19
COn1c(-c2ccccc2)nc2c1CCc1c-2no[n+]1[O-]	none
OC(CNCc1ccccc1Cl)COc1ccc(F)cc1 (stereo not drawn)	none
O=C(CNc1ccccc1)N/N=C/c1ccc([N+](=O)[O-])o1	HCV inhibitor inconclusive, LASV entry inh inconclusive, Marburg entry inh 18µM
CCC(=O)c1ccc(OCC(O)CN(C)C2CCCCC2)cc1 (stereo not drawn)	HCV inhibitor inconclusive, Marburg entry inh inconclusive
Cc1ccc(Nc2cc(C)nc(N3CCOCC3)n2)cc1	HCV inhibitor inconclusive, Shiga inhibitor 81.4, CHX counter 26.4, Marburg entry inh 5.62µM
COc1cccc2cc(C(=O)NCc3ccco3)c(=Nc3ccc(C(=O)O)cc3)oc12	Shiga inhibitor 195.6, CHX counter 76.0 (no result: FMDV antiviral)
O=C(COc1ccc2ccccc2c1)N1CCNCC1	Shiga inhibitor 52, LASV entry inh inconclusive, CHX counter 12
O=C(NCc1ccc(F)cc1)C1CCN(C(=O)c2ccc(-n3ccc4ccccc43)s2)CC1	LASV entry inh inconclusive (no result: HCV inhibitor, Shiga inhibitor, CHX counter, Marburg entry inh)
CC(=O)c1cccc(NC(=S)NCCC2=CCCCC2)c1	HCV inhibitor 11µM, Shiga inhibitor 47, LASV entry inh inconclusive, CHX counter 33, Marburg entry inh inconclusive
CCOc1ccc(NC(=O)CCc2ccc(C)o2)cc1	none (no result: LASV entry inh, Marburg entry inh)
Cc1ccc(C(=O)NCCNC(=O)c2ccc(F)cc2)cn1	Marburg entry inh inconclusive
O=C(CCSc1nc(-c2ccco2)cc(C(F)(F)F)n1)NCc1ccccn1	HCV inhibitor 11µM
Cc1cccc(NC(=O)CNC(=O)Cn2ncc(Cl)c(Cl)c2=O)c1C	HCV inhibitor 0.708µM, FMDV antiviral 22.4µM, LASV entry inh inconclusive, Marburg entry inh inconclusive (no result: Shiga inhibitor, CHX counter)
Cc1ccc(OCc2nnc(SCC(=O)c3cccs3)n2-c2ccccc2)cc1C	HCV inhibitor inconclusive, Shiga inhibitor 73, LASV entry inh inconclusive, CHX counter 31, Marburg entry inh inconclusive
OCCN1CCN(CC(O)COc2ccc3ccccc3c2)CC1 (stereo not drawn)	LASV entry inh inconclusive
CC(C)C[C@@H](CN1CCC[C@H]1CN1C(=O)C(=O)NC[C@@H]1Cc1ccccc1)N1C[C@H](Cc2ccc(O)cc2)N(CC2CCCCCC2)C(=O)C1=O	none (no result: HCV inhibitor, Shiga inhibitor, LASV entry inh, CHX counter, Marburg entry inh)
O=C(O)c1ccn[nH]1	none (no result: Shiga inhibitor, LASV entry inh, CHX counter, Marburg entry inh)
O=C(O)CCC(=O)Nc1sc2c(c1C(=O)Nc1cccc3ccccc13)CCCCC2	none
COc1ccc(/C=N/NC(=S)Nc2ccccc2)cc1	Shiga inhibitor 74.9, CHX counter 55.3
COc1cnc(-c2ccccn2)nc1N(C)c1ccccc1	HCV inhibitor 10µM, Shiga inhibitor 66, LASV entry inh inconclusive, CHX counter 48, Marburg entry inh inconclusive
CN(C)S(=O)(=O)c1cccc(NC(=O)COC(=O)/C=C/c2ccco2)c1	Marburg entry inh inconclusive
CCc1ccc(-c2cc(N)n(-c3ccccc3)n2)cc1	Shiga inhibitor 154, CHX counter 33
COc1ccc(N2CCN(Cc3nnc(-c4ccc5c(c4)OCO5)o3)CC2)cc1	none (no result: HCV inhibitor, Shiga inhibitor, CHX counter)
CCn1c(C)c(C(=O)c2ccccc2)c(C#N)c1C(=O)O	HCV inhibitor inconclusive, CHX counter 20.6 (no result: LASV entry inh, Marburg entry inh)
Nc1nc(CCl)nc(Nc2cccc3ccccc23)n1	HCV inhibitor 0.562µM, FMDV antiviral inconclusive (no result: LASV entry inh, Marburg entry inh)
CC(Cc1ccccc1)NC(=O)CC(c1ccccc1)c1ccccc1O (stereo not drawn)	HCV inhibitor inconclusive, LASV entry inh 5.6µM, Marburg entry inh inconclusive
CCOc1ccc2oc(-c3ccccc3)c(C(N)=O)c2c1	HCV inhibitor inconclusive
CC(=O)Nc1ccc(/C=N/N2C(C)CCCC2C)cc1 (stereo not drawn)	CHX counter 16
O=c1[nH]ncc(N2CCCCC2)c1Cl	none
CCOC(=O)c1[nH]nc(-c2c(O)cc(C)cc2O)c1-c1csc(C)n1	none
CC1CCN(C(=S)SCc2nc(N)nc(Nc3ccccc3)n2)CC1	Shiga inhibitor 35.4, CHX counter 25.1 (no result: LASV entry inh, Marburg entry inh)
Cc1ccc(CNc2nc3c(S(=O)(=O)c4ccc(C)c(C)c4)nnn3c3ccc(Cl)cc23)cc1	none (no result: HCV inhibitor, Shiga inhibitor, LASV entry inh, CHX counter)
C=CCc1ccccc1OCCOc1ccc([N+](=O)[O-])cc1/C=N/NC(N)=O	FMDV antiviral inconclusive
O=C(/C=C/c1ccco1)NC(=S)Nc1ccc(O)c(-c2nc3ccccc3s2)c1	HCV inhibitor inconclusive, FMDV antiviral inconclusive, LASV entry inh inconclusive, Marburg entry inh inconclusive
COc1ccc(Cl)cc1NC(=O)c1nnn(Cc2cccc(C(F)(F)F)c2)c1N	FMDV antiviral inconclusive, Marburg entry inh inconclusive (no result: HCV inhibitor, Shiga inhibitor, CHX counter)
Cc1cccc(N2CCN(C(=O)CN3C(=O)NC(C)(C)C3=O)CC2)c1C	Shiga inhibitor 74, CHX counter 31 (no result: LASV entry inh, Marburg entry inh)
COc1ccc2c(c1)Cc1sc(NC(=O)c3cccc(F)c3)nc1-2	Marburg entry inh inconclusive (no result: HCV inhibitor, Shiga inhibitor, CHX counter)
Cc1c(CCC(=O)N[C@@H](CCCNC(N)=O)C(=O)O)c(=O)oc2cc3oc4c(c3cc12)CCCC4	LASV entry inh inconclusive, Marburg entry inh inconclusive
O=C(c1ccc(OCc2cn3ccccc3n2)cc1)N1CCN(S(=O)(=O)c2ccccc2F)CC1	HCV inhibitor inconclusive, Marburg entry inh inconclusive (no result: Shiga inhibitor, CHX counter)
CC(=O)Nc1ccc(NC(=O)c2ccco2)cc1	Shiga inhibitor 71.2, LASV entry inh inconclusive, CHX counter 30.7
CNc1cc(-c2cccc(OC)c2F)nc2ccnn12	none (no result: HCV inhibitor, Shiga inhibitor, LASV entry inh, CHX counter, Marburg entry inh)
CC(=O)NCCOC(=O)Nc1sc(=S)n(C)c1C	none
C=CCNC(=O)/C(C#N)=C/c1ccc(SC)cc1	Shiga inhibitor 81, LASV entry inh inconclusive, CHX counter 52
Cc1ccc(-c2nn(-c3ccccc3)cc2/C=N/NC(=O)CSc2nnc(C)n2-c2ccccc2)cc1	HCV inhibitor 14µM, Shiga inhibitor 54, LASV entry inh inconclusive, CHX counter 36
Cc1ccc(C(=O)NNC(=O)Cn2nnc3ccccc32)cc1	Shiga inhibitor 41, LASV entry inh inconclusive, CHX counter 17
O=C(/C=C/c1ccc2c(c1)OCO2)Nc1nc(-c2ccccc2)cs1	HCV inhibitor 6.3µM, FMDV antiviral 14µM, Marburg entry inh inconclusive
FC(F)(F)c1cccc(N2Cc3ccccc3C2)c1	Shiga inhibitor 36.8, CHX counter 19.8
COc1ccc(NC(=O)C(c2cc3c(cc2[N+](=O)[O-])OCO3)N(C)c2ccccc2)cc1 (stereo not drawn)	LASV entry inh inconclusive, CHX counter 19.3
O=C(O)c1cccc(NC(=S)N/N=C/c2cccnc2)c1	CHX counter 17.3, Marburg entry inh inconclusive
CN(CC(=O)NC(=O)NC1CCCCC1)Cc1ccccc1	none (no result: Shiga inhibitor, LASV entry inh, CHX counter, Marburg entry inh)
CC(=O)Nc1ccc(NC(=O)c2nc(SCc3ccccc3C)ncc2Cl)cc1	none (no result: HCV inhibitor, Shiga inhibitor, CHX counter)
CCOC(=O)C1CCCN(Cc2ccc(OCc3ccccc3)cc2)C1 (stereo not drawn)	Shiga inhibitor 99, CHX counter 44 (no result: LASV entry inh, Marburg entry inh)
COc1ccc(NC(=O)c2oc3ccccc3c2NC(=O)c2ccco2)c(OC)c1	CHX counter 10.7
O=C(Nc1sc2c(c1C(=O)O)CCCCC2)c1cccnc1	none (no result: LASV entry inh, Marburg entry inh)
Cc1ccccc1NC(=O)NNC(=O)c1ccc2ccccc2c1	none (no result: LASV entry inh, Marburg entry inh)

Compound activity from PubChem.
